45 compounds from publication PMC4336329 (PLoS ONE, 2015) can be followed below.

In all, about 310,000 compounds went through this assay and about 14,000 (4.5%) showed an effect of 50% or more. Effects have a minus sign here. The list comes from a sample in which strong results are over-represented; it also holds similar structures and randomly drawn compounds.
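Further: peak tail current of the secondary pulse compared with the same well before compound.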

For the assay, the target named is human ether-à-go-go-related gene (hERG) potassium channel (human, UniProt Q12809). The assay is described as follows: primary screen, population patch clamp on CHO cells stably expressing hERG; higher = less effect of the substance.
Chain of human ether-à-go-go-related gene (hERG) potassium channel (Q12809 whole entry, looked up): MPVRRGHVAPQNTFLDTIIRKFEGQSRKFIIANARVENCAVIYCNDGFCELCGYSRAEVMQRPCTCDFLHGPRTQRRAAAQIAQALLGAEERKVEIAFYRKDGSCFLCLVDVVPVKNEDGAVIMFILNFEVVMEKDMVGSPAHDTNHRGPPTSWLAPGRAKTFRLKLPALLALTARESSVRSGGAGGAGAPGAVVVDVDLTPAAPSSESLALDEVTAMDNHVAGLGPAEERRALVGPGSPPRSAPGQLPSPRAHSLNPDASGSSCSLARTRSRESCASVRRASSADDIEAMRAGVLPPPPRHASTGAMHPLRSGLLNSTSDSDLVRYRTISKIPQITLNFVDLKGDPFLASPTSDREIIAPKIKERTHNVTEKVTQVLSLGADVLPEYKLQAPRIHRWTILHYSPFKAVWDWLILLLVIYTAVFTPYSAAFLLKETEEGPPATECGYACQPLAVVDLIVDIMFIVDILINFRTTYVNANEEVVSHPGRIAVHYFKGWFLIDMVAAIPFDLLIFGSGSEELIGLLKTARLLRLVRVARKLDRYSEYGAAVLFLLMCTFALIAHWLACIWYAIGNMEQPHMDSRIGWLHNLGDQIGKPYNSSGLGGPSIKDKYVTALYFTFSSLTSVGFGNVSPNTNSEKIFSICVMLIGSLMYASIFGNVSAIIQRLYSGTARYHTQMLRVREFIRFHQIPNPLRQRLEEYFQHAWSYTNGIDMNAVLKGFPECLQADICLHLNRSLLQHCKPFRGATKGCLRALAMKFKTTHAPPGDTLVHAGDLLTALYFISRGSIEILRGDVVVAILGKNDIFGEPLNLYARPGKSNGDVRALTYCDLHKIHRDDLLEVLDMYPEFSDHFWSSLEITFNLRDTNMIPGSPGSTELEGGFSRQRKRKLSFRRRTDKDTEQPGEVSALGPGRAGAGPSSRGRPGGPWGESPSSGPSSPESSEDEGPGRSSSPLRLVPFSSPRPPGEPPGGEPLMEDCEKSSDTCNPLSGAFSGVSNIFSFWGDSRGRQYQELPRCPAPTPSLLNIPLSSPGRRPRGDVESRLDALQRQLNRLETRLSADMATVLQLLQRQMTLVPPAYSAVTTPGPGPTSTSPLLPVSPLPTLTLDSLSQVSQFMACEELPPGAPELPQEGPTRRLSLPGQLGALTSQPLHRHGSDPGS
Regarding `COc1cc(-c2c(-c3cc(OC)c(OC)c(OC)c3)noc2C)ccc1F`, the “hERG current change (%, negative = inhibition) at 10uM” value was determined as 13.6%. For the compound `CCOC(=O)N1CCN(S(=O)(=O)c2ccc(C)c(C(=O)NC3CCCCC3)c2)CC1`, the “hERG current change (%, negative = inhibition) at 10uM” value is listed as 1.42%. `COc1ccc(CCNCC(O)c2ccccc2)cc1.O=C(O)C(=O)O` (stereo not drawn): the “hERG current change (%, negative = inhibition) at 10uM” value is -11.4%. As to `CC(Oc1ccc(Br)cc1)C(=O)N1CCC(C(N)=O)CC1` (stereo not drawn), the “hERG current change (%, negative = inhibition) at 10uM” value was -78.1%. Then `O=[N+]([O-])c1ccc(NNS(=O)(=O)c2cc(Cl)ccc2Cl)nc1`, with -68.8%; and `COCCOC(=O)C1=C(C)N=C2SCCC(=O)N2C1c1cccs1` (stereo not drawn), with 13.8%; and `Cc1oc(-c2ccc(Cl)cc2)nc1CS(=O)CC(=O)NCCCN1CCCC(C)C1` (stereo not drawn), with -36.8%. With `Cc1ccc(C)c(N(CC(=O)NC2CCCC2)S(=O)(=O)c2ccccc2)c1`, the “hERG current change (%, negative = inhibition) at 10uM” value is recorded as 19.9%. `COCCCNCCOCCOc1ccc(Cl)cc1Br.O=C(O)C(=O)O`: the “hERG current change (%, negative = inhibition) at 10uM” value was -51.9%. Then `COc1ccccc1NC(=O)Cn1cnc2c(nc3n2CCCCC3)c1=O`, with -11.4%. Consider `CC(C)n1cnc2c(Nc3ccc(F)c(Cl)c3)nc(NCCO)nc21`, for which the “hERG current change (%, negative = inhibition) at 10uM” value is given as -39%. For `Cc1ccc(-c2nc(NCCCO)c3ccccc3n2)cc1`, the “hERG current change (%, negative = inhibition) at 10uM” value was -41.2%. As to `COc1ccc(CNC(=O)CN(Cc2ccc(Cl)cc2)S(=O)(=O)c2ccccc2)cc1`, the “hERG current change (%, negative = inhibition) at 10uM” value was -12.5%.

As to `CC(C)=CCN1CCN(CC#Cc2ccccc2)CC1CCO` (stereo not drawn), the “hERG current change (%, negative = inhibition) at 10uM” value is recorded as -13%.

For the compound `CC1(C)CC(=O)C(C=NCCN2CCN(C(=S)Nc3cccc(Cl)c3)CC2)=C(O)C1`, the “hERG current change (%, negative = inhibition) at 10uM” value is reported as -66.3%. On to `COc1ccccc1NC(=S)N1CCC(c2nc3cc(C)c(C)cc3[nH]2)CC1`, for which the “hERG current change (%, negative = inhibition) at 10uM” value is recorded as -21%. Then `Cc1ccc(C(=O)NCC(=O)OCCOc2cccc(Cl)c2)cc1`, with -7.72%; and `COc1ccc(-c2nc3ccccc3c(=O)n2CCCn2ccnc2)cc1`, with -49%. Regarding `CCOS(=O)(=O)[O-].CC[n+]1c(/C=C/Nc2ccccc2)oc2ccc(OC)cc21`, the “hERG current change (%, negative = inhibition) at 10uM” value is recorded as -77.2%.

For the compound `O=C(NCCO)/C(=C\c1cccs1)NC(=O)c1cccs1`, the “hERG current change (%, negative = inhibition) at 10uM” value is on record as 18.7%. For `CCCCCCn1cc(C(=O)O)c(=O)c2ccccc21`, the “hERG current change (%, negative = inhibition) at 10uM” value was -75.8%. Consider `CC(C)c1c(O)nc(SCc2ccccc2)[nH]c1=O`, for which the “hERG current change (%, negative = inhibition) at 10uM” value is recorded as 11.5%. Consider `O=C(O)c1cc(O)ccc1NC(=O)C1CCCO1` (stereo not drawn), for which the “hERG current change (%, negative = inhibition) at 10uM” value is listed as -0.924%. As to `Cn1c2ccccc2c(=O)c2cc(C#Cc3ccccn3)ccc21`, the “hERG current change (%, negative = inhibition) at 10uM” value is on record as -0.776%.

In the case of `O=C(c1ccccc1)N1N=C(c2ccc(F)cc2)CC1(O)C(F)(F)F` (stereo not drawn), the “hERG current change (%, negative = inhibition) at 10uM” value is -5.31%. As to `O=C(CC1(O)C(=O)Nc2ccccc21)c1ccc2c(c1)OCO2` (stereo not drawn), the “hERG current change (%, negative = inhibition) at 10uM” value was -3.95%.

As for `COC(=O)c1ccc(/C=N/NC(=O)c2cccc(F)c2)cc1`, the “hERG current change (%, negative = inhibition) at 10uM” value is given as 6.65%. `CCOC(=O)n1c(=O)n(C)c2ccc(Br)cc21`: the “hERG current change (%, negative = inhibition) at 10uM” value is recorded as -7.75%.

As to `Cc1noc(C(=O)Nc2c(C)nn(Cc3ccccc3)c2C)c1Cl`, the “hERG current change (%, negative = inhibition) at 10uM” value was 4.71%. Consider `O=C(COc1ccc(/C=N/NC(=O)c2ccccc2O)cc1)Nc1ccc([N+](=O)[O-])cc1`, for which the “hERG current change (%, negative = inhibition) at 10uM” value stood at 13.7%. `CC(=O)Nc1ccc(CN2CCC(n3nccc3NC(=O)CCc3ccccc3)CC2)cc1`: the “hERG current change (%, negative = inhibition) at 10uM” value is reported as -5.87%. `Cn1cc(/C=N\NC(=O)C2COc3ccccc3O2)c2ccccc21` (stereo not drawn): the “hERG current change (%, negative = inhibition) at 10uM” value was found to be 9.62%. As for `COc1ccccc1NC(=O)CSc1nnc(C)n1CCc1ccccc1`, the “hERG current change (%, negative = inhibition) at 10uM” value was -14.3%.

For the compound `CC(C)(C)[C@@H]1C=C(C(=O)N2CCN(Cc3ccc4c(c3)OCO4)CC2)O[C@H](OCc2ccc(CO)cc2)C1`, the “hERG current change (%, negative = inhibition) at 10uM” value is listed as -35%.

In the case of `COC(=O)CN(C#N)c1nc(NCc2ccccc2)nc(OC)n1`, the “hERG current change (%, negative = inhibition) at 10uM” value is -1.33%. The value for `CCOC(=O)C1=NN(c2ccccc2)C(c2ccccc2)CC1=O` (stereo not drawn) was 5.31%. Consider `COc1ccc(CN2CCCCC2c2cccnc2)cc1C` (stereo not drawn), for which the “hERG current change (%, negative = inhibition) at 10uM” value was found to be 0.438%. Take `N#C/C(=N\Nc1ccccc1[N+](=O)[O-])C(=N)N1CCCCC1`: the “hERG current change (%, negative = inhibition) at 10uM” value came to 33.8%. Take `Cc1c(Cl)cccc1NC(=S)NCCc1ccccn1`: the “hERG current change (%, negative = inhibition) at 10uM” value was 9.25%. As to `COc1cc(OC)c2c(-c3ccccc3)cc(=O)oc2c1C(CCN1CCCC(C)C1)c1ccc2c(c1)OCO2` (stereo not drawn), the “hERG current change (%, negative = inhibition) at 10uM” value is given as -48.8%. Consider `COc1ccc(N2CCN(C(C)C(=O)N3CCc4ccccc43)CC2)cc1` (stereo not drawn), for which the “hERG current change (%, negative = inhibition) at 10uM” value is recorded as -17.7%.

Turning to `COc1ccc(CCn2c(=N)c(C(=O)N3CCN(C)CC3)cc3c(=O)n4ccccc4nc32)cc1`, the “hERG current change (%, negative = inhibition) at 10uM” value is -76.2%. Regarding `COc1ccc([N+](=O)[O-])cc1NCc1cccc([N+](=O)[O-])c1`, the “hERG current change (%, negative = inhibition) at 10uM” value is -62.6%. Turning to `COCCCNC(=O)c1cc2c(=O)n3cc(C)ccc3nc2nc1NCC1CCCO1` (stereo not drawn), the “hERG current change (%, negative = inhibition) at 10uM” value was -71.9%. With `Cc1ccc(C)c(NC(=O)CN(C)S(=O)(=O)c2ccc(F)cc2)c1`, the “hERG current change (%, negative = inhibition) at 10uM” value is 3.47%.
